Screens from PubChem BioAssay.
An excerpt weighted towards active compounds, which were near 2.9% of everything screened.
ATXN viability: cell viability loss in ATXN counter-screen; S2 cells (HEK-293 line with an ATXN2-luciferase reporter) viability, CellTiter-Fluor protease fluorescence, 24 h; Potency, µM (highest dose often 56.7 µM), actives largely listed as cytotoxic; 400,000 tested, 0.49% active; AID 651635; note: nearly all actives have a fitted effect of over 40% in size
Nrf2 block: Nrf2 pathway inhibition; A549 ARE-Fluc reporter, luciferase luminescence, 18-24 h; Potency, µM (series often up to 46 µM), usual class: inhibitors; 360,000 tested, 2.1% active; AID 504444; note: nearly all actives have a fitted effect of over 60% in size
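Reporter: ARE-Fluc in A549. Exposure: 18-24 h, 37 °C, 5% CO2, 5% FBS OPTI-MEM. Readouts: fluorescent cytotoxicity (CellTiter-Fluor), then luminescent Nrf2 signal after BugLite.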
ATXN2 expr inh: reduces ATXN2 reporter expression in HEK-293 cells | Potency, µM (highest dose often 57 µM), most hits filed as inhibitors | HEK-293 ATXN2-luciferase reporter, luminescence, 24 h | 360,000 tested, 0.72% active; note: nearly all actives have a fitted effect of over 55% in size
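qHTS (up to 57 uM final) was run with 24 h compound exposure of reporter cells at 37 °C. Each well was multiplexed: SteadyGlo luminescence measured ATXN2-luciferase expression after a fluorogenic Gly-Phe-AFC viability readout (25 uM final).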
A549 viability: counter-screen for Nrf2 inhibitors: cytotoxicity in A549 cells | Potency, µM (top dose mostly 46 µM), actives largely listed as inhibitors | A549 ARE-Fluc cells, CellTiter-Fluor viability, 18-24 h | 390,000 tested, 0.16% active | AID 504648
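Cytotoxicity counterscreen: CellTiter-Fluor fluorescence was measured in A549 ARE_Fluc cells after 18-24 h of compound exposure in a concentration series. The subsequent BugLite luminescent read reports ARE-luciferase activity.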
Nrf2 activator: activates Nrf2 signaling; 410,000 tested, 0.31% active; Potency, µM (highest dose often 46.1 µM), actives largely listed as activators; AREc32 ARE-luciferase reporter (MCF7-derived line), luminescence, 24 h; AID 624171; note: nearly all actives have a fitted effect of over 65% in size
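Luminescent ARE reporter assay in AREc32_Fluc cells: overnight plating at 37 deg C, 24 hr compound incubation, Steady-Glo added, 30 min RT before reading.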
Each line names hits and unclear results; the compound was inactive in the other large screens. Calls come from the whole dose curve; as a rule, active = well fitted curve in the direction sought with a large enough effect; inconclusive = small, poorly fitted or top-dose-only effect, or another doubt; inactive = no such curve, though single readings can be large; an effect the other way counts as inactive or inconclusive.

COc1cc(SC#N)ccc1N=Cc1c(C)[nH]n(-c2ccc(Cl)cc2)c1=O	ATXN viability inconclusive
COCCCNc1oc(-c2ccc(COc3ccc(Cl)cc3)o2)nc1C#N	Nrf2 block 23.1µM, ATXN2 expr inh inconclusive
CCOc1ccc(S(=O)(=O)N2CCCC(C(=O)N3CCN(c4ccccc4)CC3)C2)cc1 (stereo unspecified)	ATXN viability inconclusive, Nrf2 block 23.1µM, ATXN2 expr inh inconclusive
S=C1NC2=C(CCCC2=C2SCCCS2)C(c2ccccc2)N1 (stereo unspecified)	none
O=Cc1cc(N=Nc2ccccc2Cl)ccc1O	ATXN viability 33.6µM, Nrf2 block inconclusive
COc1ccc(C(C(=O)NC2CCCCC2)N(C(=O)CCl)c2ccc(Cl)cc2)cc1 (stereo unspecified)	ATXN viability 3.2µM, ATXN2 expr inh 3.5µM
O=C(Nc1ccc(S(=O)(=O)N2CCCCC2c2cccnc2)cc1)c1ccc(Br)cc1 (stereo unspecified)	ATXN viability 11.2µM, ATXN2 expr inh 14.1µM (no result: Nrf2 block)
Cc1n[nH]c(C)c1Cc1sc2c(c1C(=O)N1C[C@H](O)CO1)c(=O)n(C)c(=O)n2CC(C)C	none (no result: ATXN viability, Nrf2 block, A549 viability, Nrf2 activator)
COc1ccc(NC(=O)C2CCCN(S(=O)(=O)c3ccc4c(c3)CCCN4C(C)=O)C2)cc1Cl (stereo unspecified)	Nrf2 block 16.4µM
CCc1cc(C(=O)NCCN2Cc3ccccc3OC(c3ccsc3)C2)n(C)n1 (stereo unspecified)	none (no result: Nrf2 block, ATXN2 expr inh, A549 viability, Nrf2 activator)
Cc1cccc(C2(c3cccc(C)c3)CC2C(=O)Nc2ccc([N+](=O)[O-])cc2O)c1 (stereo unspecified)	ATXN viability 18µM, Nrf2 block inconclusive, ATXN2 expr inh inconclusive, A549 viability inconclusive
CC(=O)c1c(C)[nH]c(C(=O)CSc2nc3ccccc3n2C)c1C	Nrf2 block 15µM
CC(C)(C)OC(=O)NCCCCCNC(=O)c1[nH]cnc1C(=O)Nc1cccc(Cl)c1	Nrf2 block 20.6µM, A549 viability inconclusive
C[n+]1ccc(/C=N/Nc2nc(Cl)c(C#N)c(Cl)c2Cl)cc1	ATXN viability inconclusive, Nrf2 activator 12.6µM
COc1cccc(CNC(=O)c2c(OC)cc(=O)n3c2CCN(C(=O)C2CC24CCCC4)CC3)c1 (stereo unspecified)	none (no result: Nrf2 block, ATXN2 expr inh, A549 viability, Nrf2 activator)
CCOc1ccccc1-n1c(SCC(=O)Nc2ccc(CC)cc2)nc2n[nH]c(C)c2c1=N	ATXN viability 20µM, ATXN2 expr inh inconclusive, A549 viability inconclusive (no result: Nrf2 block)
Cc1ccc([C@H]2C(C(=O)O)=CC[C@@H](c3cccs3)N2S(=O)(=O)c2ccc(C)cc2)cc1	ATXN viability inconclusive, Nrf2 block 25.9µM, A549 viability inconclusive
CC(C)C(=O)NCC1CCC2(CCN(Cc3ccc(-c4cccc(Cl)c4)o3)CC2)O1 (stereo unspecified)	none (no result: Nrf2 block, ATXN2 expr inh, A549 viability, Nrf2 activator)
CNC[C@@H](Cc1ccccc1)NC[C@@H](CC1CCCCC1)NCCCc1ccccc1	ATXN viability 20µM, ATXN2 expr inh inconclusive, A549 viability inconclusive
Cn1c(CNc2ccc(C(=N)N)cc2)nc2cc(C(=O)N(CCC(=O)O)c3ccccn3)ccc21	none (no result: ATXN viability, Nrf2 block, A549 viability, Nrf2 activator)
c1ccc(-c2csc3ncnc(NCCN4CCOCC4)c23)cc1	Nrf2 block 15µM, ATXN2 expr inh inconclusive
Cc1ccc(C)c(N2CCN(C(=O)C3CCN(S(=O)(=O)c4c(C)noc4C)CC3)CC2)c1	Nrf2 block inconclusive (no result: ATXN2 expr inh)
O=C1NC(c2ccccc2Br)=N/C1=C\c1ccco1	Nrf2 activator 5.6µM (no result: ATXN2 expr inh)
CN(Cc1cccs1)c1ncnc2ccc(-c3ccc4cnn(C)c4c3)cc12	A549 viability inconclusive (no result: ATXN viability, ATXN2 expr inh, Nrf2 activator)
CCCCC(=O)NC(c1ccccc1Cl)c1ccc2cccnc2c1O (stereo unspecified)	ATXN viability inconclusive, Nrf2 block inconclusive, ATXN2 expr inh 2.8µM
Cc1cccc(C(=O)N[C@H]2CC[C@@H](n3cc(C(=O)N4CCCC4)nn3)CC2)c1	none (no result: Nrf2 block, ATXN2 expr inh, A549 viability, Nrf2 activator)
Cc1ccc(S(=O)(=O)NCCc2sc3nc(-c4ccccc4)nn3c2C)cc1C	none (no result: ATXN viability, Nrf2 block, ATXN2 expr inh)
C[C@@H]1CN(Cc2ccc3c(c2)CN(C(=O)CN2CCOc4ccccc4C2)CCO3)C[C@H](C)O1	none (no result: Nrf2 block, ATXN2 expr inh, A549 viability, Nrf2 activator)
CCc1ccc(C(=O)Cn2ncc(Cl)c(Cl)c2=O)cc1	ATXN viability inconclusive, ATXN2 expr inh inconclusive, Nrf2 activator 10µM
OCCCn1c(-c2ccc(F)cc2)csc1=Nc1ccc(F)cc1	ATXN viability inconclusive
Cc1nc(NCc2ccc3nsnc3c2)sc1-c1ccn(C)n1	none (no result: Nrf2 block, ATXN2 expr inh, A549 viability, Nrf2 activator)
N#Cc1nc(-c2ccc(COc3ccc(Cl)cc3)o2)oc1N1CCC(C(N)=O)CC1	ATXN viability inconclusive, Nrf2 block inconclusive, ATXN2 expr inh 20µM
Cc1cc2nc(-c3cccnc3SCC(=O)NC(C)C)[nH]c2cc1C	none
Cc1ccc(-n2cc(CNCCCn3cccn3)c(-c3cccc(C)c3)n2)cc1	Nrf2 block inconclusive, ATXN2 expr inh 32µM, A549 viability inconclusive (no result: ATXN viability)
Cn1c(SCC(=O)Nc2ccccc2)nc2ccccc2c1=O	Nrf2 block 21µM
Cc1cc2[nH]c3c(=O)n(Cc4ccccc4F)ncc3c2s1	none (no result: ATXN viability, ATXN2 expr inh, Nrf2 activator)
COc1ccccc1N1CCN(C(=O)c2sc3ncnc(N4CCN(c5ccccn5)CC4)c3c2C)CC1	ATXN viability inconclusive, Nrf2 block inconclusive, ATXN2 expr inh inconclusive
Cc1ccccc1C(=O)Nc1ccc(-c2nc3ccc(C(=O)c4ccccc4)cc3[nH]2)cc1	Nrf2 block 21µM
O=C(CN1CCCC1)Nc1ccc(-c2nc3cc(NC(=O)CN4CCCC4)ccc3o2)cc1	ATXN viability 12.6µM, Nrf2 block inconclusive, ATXN2 expr inh inconclusive, A549 viability inconclusive
c1ccc(-c2ccc(-c3nc(-c4ccccn4)no3)cc2)cc1	Nrf2 block inconclusive, ATXN2 expr inh inconclusive
